# PubChem BioAssay
# Several values for one entry are separate records, joined by “and”; a condition that tells them apart may be missing. Equal entries are not always repeated. Activity calls are given as the source filed them.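 Rule for the calls, unless noted: active = compounds whose cell count with miR-34 switched on is under 0.7 times the count with it off; inactive = the rest.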
# Key:
# [1] = sensitizers of A549 cells to miR-34 induction, primary screen, imaging, A549 dox-inducible miR-34, nuclei and caspase counts (AID 1347080); settings: A549 miR-34 inducible, Hoechst nuclei count, 48 h
# [2] = survival rescue of mitochondrial mutant cells in low glucose, primary screen, MELAS cybrids, Rieske KO mouse fibroblasts, CellTiter-Glo (AID 1508586;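 active = mean z-score across replicates of 1.96 or higher in either the MELAS or the Rieske mutant cell line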;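 note: z relative to plate mean and SD of compound and empty wells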)
# [3] = stronger effect = lower value, cell number ratio, induced over uninduced
# [4] = measured here: relative caspase fold change +Dox/-Dox
# [5] = measured here: total cells with miR-34 induction, stronger effect = lower value
# [6] = measured here: total cells without miR-34 induction
# [7] = MELAS cybrid survival, CellTiter-Glo 48 h, stronger effect = higher value
# [8] = Rieske KO mouse fibroblast survival, CellTiter-Glo 72 h
# Note: test concentration not given here.
SMILES,"fold change [1, 3]","fold change [1, 4]","cell count [1, 5]","cell count [1, 6]","z-score [2, 7]","z-score [2, 8]"
CON=C(C(=O)NC1C(=O)N2C(C(=O)OCOC(=O)C(C)(C)C)=C(C=Cc3scnc3C)CS[C@H]12)c1csc(N)n1 (stereo partly specified),0.852 (inactive),0.561,7580,8900,-0.26 (inactive),0.818
CC1OC(OC2C(Oc3cc(O)c4c(c3)OC(c3ccc(O)cc3)CC4=O)OC(CO)C(O)C2O)C(O)C(O)C1O (stereo unspecified),1 (inactive),0.741,8310,8300,-0.421 (inactive),-0.0851
CCOc1ccccc1OC(c1ccccc1)[C@H]1CNCCO1 (stereo partly specified),0.858 (inactive),1.73,8800,10300,-0.71 (inactive),-0.166
Cn1nc(C(C)(C)C)cc1C(=O)NC(Cc1cccc(Cl)c1)C(=O)NCC#N (stereo unspecified),0.927 (inactive),0.462,7540,8140,0.131 (inactive),0.0966
Cc1c(O)cccc1C(=O)NC(CSc1ccccc1)C(O)CN1C[C@H]2CCCC[C@H]2CC1C(=O)NC(C)(C)C (stereo partly specified),0.999 (inactive),0.485,7710,7710,-0.177 (inactive),-0.0438
CC(=O)OC1C(=O)[C@]2(C)C(O)CC3OC[C@@]3(OC(C)=O)C2C(OC(=O)c2ccccc2)[C@]2(O)CC(OC(=O)C(O)C(NC(=O)c3ccccc3)c3ccccc3)C(C)=C1C2(C)C (stereo partly specified),0.984 (inactive),0.702,1360,1380,1.51 (inactive),0.434
O=C(O)c1cc(I)ccc1NC(=O)C(Cc1ccccc1)NCc1ccccc1 (stereo unspecified),0.835 (inactive),0.632,8450,10100,-0.035 (inactive),1.09
CCC(C)(C)c1ccc(CC(C)CN2CC(C)OC(C)C2)cc1 (stereo unspecified),0.944 (inactive),0.765,8210,8700,-0.433 (inactive),0.477
O=C1C(Cl)=C(N2CCOCC2)C(=O)N1c1ccc(Cl)c(Cl)c1,0.939 (inactive),0.753,7840,8360,-0.367 (inactive),-0.893
Nc1ncnc2c1ncn2C1OC(CO)C(O)C1O (stereo unspecified),0.838 (inactive) and 0.824 (inactive),0.867 and 1.17,6490 and 8470,7740 and 10300,-0.00177 (inactive) and -0.197 (inactive),-2.04 and 0.972
C=C1C(=O)OC2C1CCC(C)=CCC[C@@]1(C)OC21 (stereo partly specified),0.965 (inactive),0.646,8720,9040,0.936 (inactive),-0.281
CC(C)N(CCCNC(=O)Nc1ccc(C(C)(C)C)cc1)CC1OC(n2ccc3c(N)ncnc32)C(O)C1O (stereo unspecified),0.885 (inactive),0.359,8440,9540,-0.287 (inactive),0.555
CC(CS)C(=O)N1CCCC1C(=O)O (stereo unspecified),1.01 (inactive),0.525,8320,8250,-0.2 (inactive),-0.263
CC(=O)OCC(=O)[C@]1(O)CC[C@H]2[C@@H]3CCC4=CC(=O)CC[C@]4(C)[C@@H]3C(=O)C[C@@]21C,0.938 (inactive),0.685,9630,10300,-0.429 (inactive),-0.073
COc1cc2c(cc1O)CC[C@@H]1[C@H]2CC[C@]2(C)C(O)CC[C@@H]12 (stereo partly specified),1.05 (inactive),0.703,1820,1740,1.32 (inactive),0.434
COc1cc2c(cc1Cc1cccc(Cl)c1F)c(=O)c(C(=O)O)cn2C(CO)C(C)C (stereo unspecified),0.611 (active),1.26,3970,6500,-0.198 (inactive),0.532
CNC(=O)C(c1ccccc1)N1CCc2cc(OC)c(OC)cc2C1CCc1ccc(C(F)(F)F)cc1 (stereo unspecified),1.06 (inactive),0.482,6530,6180,-0.149 (inactive),0.101
CC(NC(=O)C(O)c1cc(F)cc(F)c1)C(=O)NC1C(=O)N(C)c2ccccc2-c2ccccc21 (stereo unspecified),0.896 (inactive),0.875,8040,8970,-0.323 (inactive),1.18
CC(C)OC(=O)OCOP(=O)(COC(C)Cn1cnc2c(N)ncnc21)OCOC(=O)OC(C)C (stereo unspecified),0.941 (inactive),0.831,7870,8370,-0.399 (inactive),0.463
CC1OC(Oc2c(-c3cc(O)c(O)c(O)c3)oc3cc(O)cc(O)c3c2=O)C(O)C(O)C1O (stereo unspecified),0.976 (inactive),1.01,8230,8430,-0.43 (inactive),-0.277
CC1(C)SC2C(NC(=O)C(NC(=O)N3CCNC3=O)c3ccccc3)C(=O)N2C1C(=O)O (stereo unspecified),0.905 (inactive),1.06,8030,8880,-0.162 (inactive),-0.16
C=CC[N+]1(C2C[C@H]3[C@@H]4CC[C@H]5CC(O)C(N6CCOCC6)C[C@]5(C)[C@@H]4CC[C@]3(C)C2OC(C)=O)CCCC1 (stereo partly specified),0.951 (inactive),0.974,8100,8520,-0.403 (inactive),0.424
CC1=C(CC(=O)O)c2cc(F)ccc2C1=Cc1ccc(S(C)=O)cc1 (stereo unspecified),0.878 (inactive),0.667,7920,9010,-0.193 (inactive),0.691

SMILES,"fold change [1, 3]","fold change [1, 4]","cell count [1, 5]","cell count [1, 6]","z-score [2, 7]","z-score [2, 8]"
CCC(=O)O[C@@]1(C(=O)CCl)[C@@H](C)C[C@H]2[C@@H]3CCC4=CC(=O)C=C[C@]4(C)[C@]3(F)[C@H](O)C[C@@]21C,0.838 (inactive),0.869,5560,6630,-0.516 (inactive),-0.656
O=CC(O)C(O)C(O)CO (stereo unspecified),0.913 (inactive),0.975,7900,8650,0.55 (inactive),-0.188
CC(CCC(=O)O)[C@@H]1CC[C@H]2[C@@H]3C(O)C[C@@H]4CC(O)CC[C@]4(C)[C@@H]3CC[C@]12C (stereo partly specified),0.828 (inactive),0.703,7430,8980,-0.242 (inactive),0.0686
CCc1ccc(C=C2SC(=S)NC2=O)cc1,0.911 (inactive),0.424,7750,8500,-0.119 (inactive),0.267
CC(NC(=O)C(O)C(C)C)C(=O)NC1C(=O)N(C)CCc2ccccc21 (stereo unspecified),0.932 (inactive),0.791,7480,8020,-0.185 (inactive),-1.14
NC(Cc1cc(I)c(Oc2cc(I)c(O)c(I)c2)c(I)c1)C(=O)O (stereo unspecified),0.891 (inactive),1.04,8130,9130,-0.238 (inactive),-1.06
Cc1ccc(S(=O)(=O)n2c(N)nc3ccccc32)cc1,1.01 (inactive),0.588,6490,6440,-0.425 (inactive),-0.074
Cc1ccc(-n2sc(=O)n(Cc3ccc(F)cc3)c2=O)cc1,0.959 (inactive),0.337,8430,8790,-0.268 (inactive),-0.132
COc1cc(C2Oc3ccc(C4Oc5cc(O)cc(O)c5C(=O)C4O)cc3OC2CO)ccc1O (stereo unspecified),0.913 (inactive),0.744,8070,8840,-0.245 (inactive),-0.07
C[C@@H]1COc2c(N3CCN(C)CC3)c(F)cc3c(=O)c(C(=O)O)cn1c23,0.906 (inactive),0.634,8330,9190,-0.0742 (inactive),0.213
COc1ccc(CNc2nc(N3CCCC3CO)ncc2C(=O)NCc2ncccn2)cc1Cl (stereo unspecified),0.988 (inactive),1.09,8210,8300,-0.603 (inactive),-0.114
CCC(NC(=O)C(C)NC)C(=O)N1CC(O)CC1Cc1c(-c2[nH]c3cc(F)ccc3c2CC2CC(O)CN2C(=O)C(CC)NC(=O)C(C)NC)[nH]c2cc(F)ccc12 (stereo unspecified),0.946 (inactive),0.86,9020,9540,-0.425 (inactive),-0.265
CC(C)CC(NC(=O)CNC(=O)c1cc(Cl)ccc1Cl)B(O)O (stereo unspecified),0.948 (inactive),1.44,1800,1900,-0.0464 (inactive),-3.37
Nc1ncn(C2CC(O)C(CO)O2)c(=O)n1 (stereo unspecified),0.936 (inactive),0.727,7530,8050,-0.461 (inactive),0.644
CC(C)C(C(=O)Nc1ccc(C(=O)NO)cc1)c1ccccc1 (stereo unspecified),0.964 (inactive),0.891,1000,1040,2.39 (active),0.0158
O=C(Nc1cccc(Cl)c1)c1ccccn1,0.981 (inactive),0.991,7550,7700,0.406 (inactive),-0.326
CC(O)=C(C#N)C(=O)Nc1ccc(C(F)(F)F)cc1,0.904 (inactive),1.22,7860,8690,-0.297 (inactive),-0.28
CCOC(=O)C(CCc1ccccc1)NC(C)C(=O)N1Cc2ccccc2CC1C(=O)O (stereo unspecified),0.963 (inactive),1.71,8090,8400,0.0216 (inactive),-0.419
CC1COCCN1c1cc(C2(S(C)(=O)=O)CC2)nc(-c2cccc3[nH]ccc23)n1 (stereo unspecified),0.703 (inactive),2.27,1950,2770,2.53 (active),-0.319
O=C(C=Cc1ccc(O)cc1)c1ccc(O)cc1O,0.99 (inactive),0.784,8890,8980,-0.337 (inactive),0.414
CCOc1ccc2ccccc2c1C(=O)NC1C(=O)N2C(C(=O)O)C(C)(C)S[C@H]12 (stereo partly specified),1.19 (inactive),0.989,8800,7400,-0.279 (inactive),-0.179
Cc1cn(C2OC(CO)C(O)C2F)c(=O)[nH]c1=O (stereo unspecified),0.93 (inactive),0.942,9750,10500,-0.347 (inactive),0.612
CC1(C)OC2C[C@H]3[C@@H]4CCC5=CC(=O)CC[C@]5(C)[C@]4(F)C(O)C[C@]3(C)[C@@]2(C(=O)CCl)O1 (stereo partly specified),0.851 (inactive),0.816,4440,5220,-0.306 (inactive),-0.265
